# PubChem BioAssay (EPA / NIEHS)
# Inconclusive results are not listed. The source made the active and inactive calls. How the source made its calls: active means hit-call score of the fitted dose curve at least 0.9, where 1 is the maximum; inconclusive means response in the unintended direction; inactive means score below 0.9.
# Columns and labels:
# [1] = molecular target: human Vascular Endothelial Growth Factor Receptor 1 (VEGFR1), FLT1 (gene 2321) (UniProt P17948); assay: NVS_ENZ_hVEGFR1: NovaScreen (NVS) Enzymatic Assay for human Vascular Endothelial Growth Factor Receptor 1 (VEGFR1) (AID 2283226)
# Procedure, shortened: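 Cell-free assay of recombinant human VEGFR1 kinase with substrate, measured 1 h after dosing; fluorescence with electrophoretic mobility-shift separation of substrate and product, referenced to DMSO; primary screen at 25 uM in duplicate, actives then run in concentration series.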
# [2] = molecular target: human Vascular Endothelial Growth Factor Receptor 3 (VEGFR3), FLT4 (gene 2324) (UniProt P35916); assay: NVS_ENZ_hVEGFR3: NovaScreen (NVS) Enzymatic Assay for human Vascular Endothelial Growth Factor Receptor 3 (VEGFR3) (AID 2283229)
# Procedure, shortened: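 Cell-free recombinant VEGFR3 kinase reaction with fluorescent substrate, read 1 h after dosing by electrophoretic mobility shift separation of substrate and product. Single-concentration duplicate screen at 25 uM, then concentration-response up to 50 uM; loss of activity versus DMSO.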
# [3] = molecular target: human Vascular Endothelial Growth Factor Receptor 2 (VEGFR2), KDR (gene 3791) (UniProt P35968); assay: NVS_ENZ_hVEGFR2: NovaScreen (NVS) Enzymatic Assay for human Vascular Endothelial Growth Factor Receptor 2 (VEGFR2) (AID 2283230)
# Experimental: NVS_ENZ_hVEGFR2 is a biochemical, single-readout assay that uses extracted gene-proteins in a cell-free assay. Measurements were taken 1 hour after chemical dosing in a 384-well plate.NVS_ENZ_hVEGFR2 is one of one assay component(s) measured or calculated from the NVS_ENZ_hVEGFR2 assay. It is designed to make measurements of enzyme activity, a form of enzyme reporter, as detected with fluorescence intensity signals by Fluorescence and electrophoretic mobility shift technology.Data from the assay component NVS_ENZ_hVEGFR2 was analyzed into 1 assay endpoint. This assay endpoint, NVS_ENZ_hVEGFR2, was analyzed in the positive analysis fitting direction relative to DMSO as the negative control and baseline of activity. Using a type of enzyme reporter, loss-of-signal activity can be used to understand changes in the enzymatic activity as they relate to the gene KDR. Furthermore, this assay endpoint can be referred to as a primary readout, because this assay has produced multiple assay endpoints where this one serves a enzymatic activity function. To generalize the intended target to other relatable targets, this assay endpoint is annotated to the kinase intended target family, where the subfamily is receptor tyrosine kinase. […]
# Chain of human Vascular Endothelial Growth Factor Receptor 2 (VEGFR2), KDR (gene 3791) (P35968 whole entry, looked up): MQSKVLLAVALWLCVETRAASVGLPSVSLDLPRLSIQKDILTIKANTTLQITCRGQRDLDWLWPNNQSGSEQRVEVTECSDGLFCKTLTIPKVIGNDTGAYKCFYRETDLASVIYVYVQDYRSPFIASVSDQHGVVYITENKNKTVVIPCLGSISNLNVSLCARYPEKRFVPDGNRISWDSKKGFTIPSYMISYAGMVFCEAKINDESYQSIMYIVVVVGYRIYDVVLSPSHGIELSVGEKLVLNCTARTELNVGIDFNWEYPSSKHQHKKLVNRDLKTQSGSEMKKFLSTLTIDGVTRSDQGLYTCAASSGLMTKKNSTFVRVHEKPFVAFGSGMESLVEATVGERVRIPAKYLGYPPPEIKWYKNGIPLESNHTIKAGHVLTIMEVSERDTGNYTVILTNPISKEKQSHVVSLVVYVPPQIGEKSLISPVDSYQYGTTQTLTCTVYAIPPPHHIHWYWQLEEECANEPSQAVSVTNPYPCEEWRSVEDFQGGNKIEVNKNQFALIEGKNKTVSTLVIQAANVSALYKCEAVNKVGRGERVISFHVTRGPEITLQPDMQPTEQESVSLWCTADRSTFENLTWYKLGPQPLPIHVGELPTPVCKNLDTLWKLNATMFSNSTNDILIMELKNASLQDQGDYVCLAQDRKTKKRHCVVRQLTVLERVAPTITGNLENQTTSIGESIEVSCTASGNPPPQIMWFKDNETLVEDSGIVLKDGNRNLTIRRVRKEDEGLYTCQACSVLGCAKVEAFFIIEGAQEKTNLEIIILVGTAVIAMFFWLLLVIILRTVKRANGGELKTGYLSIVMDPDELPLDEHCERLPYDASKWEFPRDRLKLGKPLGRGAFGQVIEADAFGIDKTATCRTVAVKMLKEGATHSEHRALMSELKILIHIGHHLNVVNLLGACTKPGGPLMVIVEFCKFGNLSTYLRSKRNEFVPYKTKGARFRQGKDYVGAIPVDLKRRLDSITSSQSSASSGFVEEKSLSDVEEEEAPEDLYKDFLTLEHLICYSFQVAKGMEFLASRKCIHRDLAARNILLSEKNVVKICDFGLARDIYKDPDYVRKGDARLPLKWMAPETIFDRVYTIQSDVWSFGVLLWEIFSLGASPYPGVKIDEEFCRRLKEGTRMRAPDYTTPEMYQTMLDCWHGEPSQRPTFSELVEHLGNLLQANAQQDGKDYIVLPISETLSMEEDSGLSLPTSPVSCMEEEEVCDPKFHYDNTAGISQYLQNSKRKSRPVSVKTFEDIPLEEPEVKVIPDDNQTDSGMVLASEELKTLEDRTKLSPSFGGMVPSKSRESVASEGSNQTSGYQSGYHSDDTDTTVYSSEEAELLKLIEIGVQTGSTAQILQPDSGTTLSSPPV
# Chain of human Vascular Endothelial Growth Factor Receptor 1 (VEGFR1), FLT1 (gene 2321) (P17948 whole entry, looked up): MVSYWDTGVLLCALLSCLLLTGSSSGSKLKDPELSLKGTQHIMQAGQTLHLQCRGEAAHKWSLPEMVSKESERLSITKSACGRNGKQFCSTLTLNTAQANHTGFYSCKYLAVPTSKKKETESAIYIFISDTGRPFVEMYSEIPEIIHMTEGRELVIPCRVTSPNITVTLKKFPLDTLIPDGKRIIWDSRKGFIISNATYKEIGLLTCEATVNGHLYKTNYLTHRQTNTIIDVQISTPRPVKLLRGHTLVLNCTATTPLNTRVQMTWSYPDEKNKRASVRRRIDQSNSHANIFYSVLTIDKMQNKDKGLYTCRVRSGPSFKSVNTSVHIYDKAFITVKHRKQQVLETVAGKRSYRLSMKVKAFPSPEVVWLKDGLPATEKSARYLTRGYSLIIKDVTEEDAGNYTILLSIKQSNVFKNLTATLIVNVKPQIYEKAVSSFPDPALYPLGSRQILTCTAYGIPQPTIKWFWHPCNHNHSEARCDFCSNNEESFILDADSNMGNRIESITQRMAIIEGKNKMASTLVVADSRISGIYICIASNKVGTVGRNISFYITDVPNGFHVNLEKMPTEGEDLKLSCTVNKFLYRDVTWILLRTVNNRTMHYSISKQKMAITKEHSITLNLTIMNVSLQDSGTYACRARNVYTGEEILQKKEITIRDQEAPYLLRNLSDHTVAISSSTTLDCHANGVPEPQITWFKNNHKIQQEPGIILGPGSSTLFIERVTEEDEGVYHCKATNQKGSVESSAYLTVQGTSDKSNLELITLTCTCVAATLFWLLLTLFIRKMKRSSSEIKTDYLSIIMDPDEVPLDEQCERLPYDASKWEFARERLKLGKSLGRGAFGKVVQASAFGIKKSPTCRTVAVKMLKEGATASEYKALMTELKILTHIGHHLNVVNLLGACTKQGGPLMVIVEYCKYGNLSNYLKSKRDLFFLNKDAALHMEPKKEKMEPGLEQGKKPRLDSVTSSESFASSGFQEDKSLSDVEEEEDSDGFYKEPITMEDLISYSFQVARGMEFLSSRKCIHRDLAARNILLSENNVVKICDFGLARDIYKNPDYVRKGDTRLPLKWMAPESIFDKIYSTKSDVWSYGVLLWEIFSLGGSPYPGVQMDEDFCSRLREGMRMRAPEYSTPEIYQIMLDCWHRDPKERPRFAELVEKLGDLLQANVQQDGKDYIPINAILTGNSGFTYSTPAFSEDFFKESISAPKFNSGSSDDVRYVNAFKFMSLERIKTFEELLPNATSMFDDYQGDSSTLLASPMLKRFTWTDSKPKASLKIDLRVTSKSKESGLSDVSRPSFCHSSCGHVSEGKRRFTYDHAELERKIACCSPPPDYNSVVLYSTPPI
# Chain of human Vascular Endothelial Growth Factor Receptor 3 (VEGFR3), FLT4 (gene 2324) (P35916 whole entry, looked up): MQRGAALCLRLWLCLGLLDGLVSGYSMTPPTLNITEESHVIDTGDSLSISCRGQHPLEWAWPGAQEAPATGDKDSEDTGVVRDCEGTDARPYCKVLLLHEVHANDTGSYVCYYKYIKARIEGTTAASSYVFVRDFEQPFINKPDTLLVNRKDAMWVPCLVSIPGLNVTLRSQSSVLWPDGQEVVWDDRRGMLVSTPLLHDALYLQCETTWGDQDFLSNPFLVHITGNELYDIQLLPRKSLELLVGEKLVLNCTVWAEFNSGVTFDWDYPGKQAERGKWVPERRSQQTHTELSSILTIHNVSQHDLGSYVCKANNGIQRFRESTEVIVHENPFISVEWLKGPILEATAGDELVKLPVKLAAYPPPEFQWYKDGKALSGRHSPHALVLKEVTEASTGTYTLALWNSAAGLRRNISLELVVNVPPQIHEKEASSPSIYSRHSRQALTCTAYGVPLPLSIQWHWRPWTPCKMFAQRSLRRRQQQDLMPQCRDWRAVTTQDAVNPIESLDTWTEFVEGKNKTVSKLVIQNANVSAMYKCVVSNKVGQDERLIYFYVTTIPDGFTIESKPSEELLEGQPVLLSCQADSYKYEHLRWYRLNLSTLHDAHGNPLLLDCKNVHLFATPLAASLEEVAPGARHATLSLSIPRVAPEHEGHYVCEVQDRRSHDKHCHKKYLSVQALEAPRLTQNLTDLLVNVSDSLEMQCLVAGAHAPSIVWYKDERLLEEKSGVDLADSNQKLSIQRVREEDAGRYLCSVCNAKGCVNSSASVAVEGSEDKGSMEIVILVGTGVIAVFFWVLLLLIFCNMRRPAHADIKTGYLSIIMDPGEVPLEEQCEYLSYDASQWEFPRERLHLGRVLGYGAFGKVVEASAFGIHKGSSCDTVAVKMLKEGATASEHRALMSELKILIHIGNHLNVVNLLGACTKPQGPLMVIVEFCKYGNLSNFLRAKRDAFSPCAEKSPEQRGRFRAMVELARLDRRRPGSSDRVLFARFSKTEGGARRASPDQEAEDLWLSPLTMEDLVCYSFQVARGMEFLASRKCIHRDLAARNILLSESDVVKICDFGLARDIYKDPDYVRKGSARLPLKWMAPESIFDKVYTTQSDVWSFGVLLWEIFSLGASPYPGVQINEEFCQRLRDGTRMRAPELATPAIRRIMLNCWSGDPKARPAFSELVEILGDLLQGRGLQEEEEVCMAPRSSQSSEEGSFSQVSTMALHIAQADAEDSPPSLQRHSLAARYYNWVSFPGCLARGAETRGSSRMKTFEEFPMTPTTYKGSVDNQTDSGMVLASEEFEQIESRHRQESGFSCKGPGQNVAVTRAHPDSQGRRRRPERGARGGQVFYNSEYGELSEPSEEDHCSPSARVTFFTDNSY
smiles,measurement,setting,value
C=CCOC(=O)C(C)(C)OC(=O)c1cc(-n2c(=O)cc(C(F)(F)F)n(C)c2=O)ccc1Cl,outcome,[1],inactive
CS(=O)(=O)c1ccc(C(=O)C2C(=O)CCCC2=O)c([N+](=O)[O-])c1,outcome,[2],inactive
Clc1nc(Cl)nc(Nc2ccccc2Cl)n1,outcome,[3],inactive
